Only a selection was taken, and hits are over-represented in it overall.
nsP2pro primary: blocks chikungunya virus nsP2 protease peptide cleavage; 31,000 compounds, 1.1% hits; AID 1964107; FRET peptide cleavage, nsP2pro, fluorescence 1 h; Potency, µM (doses to about 24.9 µM), for the others: top-dose activity change, negative = inhibition, most hits filed as inhibitors; Q8JUX6; further: nearly all actives have a fitted effect of over 60% in size
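Purified recombinant nsP2pro (150 nM final) in 10 mM Tris-HCl pH 8.0 with 0.01% Tween 20 was preincubated 15 min at room temperature with compound (7 concentrations, up to 25 uM). FRET peptide 2 substrate (2.5 uM final) was then added; fluorescence was read after 1 h.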
nsP2 cell sec: secondary cell-based test for CHIKV nsP2 protease inhibitors; shares compounds with nsP2pro primary; cell-based CHIKV nsP2 protease reporter assay; Potency, µM (top dose mostly 51.1 µM), inactives show top-dose activity change, negative = inhibition, usual class: inhibitors; 450 compounds, 10% hits; AID 1964100; further: nearly all actives have a fitted effect of over 70% in size
Target sequence (Q8JUX6 220-798 limits assumed): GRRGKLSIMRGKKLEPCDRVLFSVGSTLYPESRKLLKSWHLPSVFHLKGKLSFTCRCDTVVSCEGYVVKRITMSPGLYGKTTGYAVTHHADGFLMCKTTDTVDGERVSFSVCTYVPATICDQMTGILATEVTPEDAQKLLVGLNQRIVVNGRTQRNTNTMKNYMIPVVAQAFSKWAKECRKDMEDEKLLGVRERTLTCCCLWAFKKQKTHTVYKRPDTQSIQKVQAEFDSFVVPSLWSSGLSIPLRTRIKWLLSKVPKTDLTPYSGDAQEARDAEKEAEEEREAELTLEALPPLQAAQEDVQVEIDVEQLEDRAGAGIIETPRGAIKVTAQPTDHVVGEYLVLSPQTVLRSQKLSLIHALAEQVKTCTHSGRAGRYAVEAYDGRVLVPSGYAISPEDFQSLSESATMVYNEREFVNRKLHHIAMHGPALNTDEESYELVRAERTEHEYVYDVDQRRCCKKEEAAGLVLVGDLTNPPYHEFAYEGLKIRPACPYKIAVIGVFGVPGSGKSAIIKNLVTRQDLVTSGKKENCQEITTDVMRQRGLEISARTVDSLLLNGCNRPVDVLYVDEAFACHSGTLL
CHIKV NSP2 FL: full-length CHIKV NSP2 protease inhibition, selectivity; Potency, µM (series often up to 50.7 µM), without a hit: top-dose activity change, negative = inhibition, usual class: inhibitors; shares compounds with nsP2pro primary; AID 1964101; 410 compounds, 39% hits; Full-length CHIKV NSP2 protease enzymatic counterscreen; further: nearly all actives have a fitted effect of over 65% in size
Furin counterscr: inhibits human furin in a CHIKV nsP2 protease selectivity counterscreen | shares compounds with nsP2pro primary | Recombinant human furin enzymatic counterscreen, fluorogenic substrate | Potency, µM (series often up to 50.6 µM), for the others: top-dose activity change, negative = inhibition, hits mostly inhibitors | 410 compounds, 6% hits | AID 1964102
NS23 peptide cs: nsP2pro inhibition on native NS2/3 peptide substrate; shares compounds with nsP2pro primary; Purified CHIKV nsP2 protease, endogenous NS2/3 peptide cleavage; Potency, µM (top dose mostly 51 µM), without a hit: at the top dose activity change, negative = inhibition, most hits filed as inhibitors; 410 compounds, 34% hits; AID 1964103; further: nearly all actives have a fitted effect of over 55% in size
Papain counter: inhibits papain in a CHIKV nsP2 protease selectivity counterscreen; shares compounds with nsP2pro primary; purified papain protease activity, enzymatic inhibition; Potency, µM (top dose mostly 51 µM), without a hit: at the highest dose activity change, negative = inhibition, most hits filed as inhibitors; 410 compounds, 5% hits
nsP2pro conf qHTS: CHIKV nsP2 protease inhibition, confirmatory qHTS; AID 1964105; shares compounds with nsP2pro primary; 410 compounds, 43% hits; Potency, µM (highest dose often 25.5 µM), inactives show top-dose activity change, negative = inhibition, actives largely listed as inhibitors; CHIKV nsP2 protease enzymatic activity, qHTS; further: nearly all actives have a fitted effect of over 75% in size
HCV NS3 4A cs: inhibits HCV NS3/4A protease in an nsP2pro selectivity counterscreen | shares compounds with nsP2pro primary | HCV NS3/4A protease biochemical counterscreen | Potency, µM (highest dose often 50.9 µM), usual class: inhibitors | 410 compounds, 20% hits | AID 1964106; further: nearly all actives have a fitted effect of over 55% in size
Numbers without * were called inactive; i = inactive; ? = inconclusive; [ ] = dose if it differs, or a comment. The call rests on the fitted dose curve. On the % scale 0 is the no-effect control and ±100 the full control effect; potency means the concentration at half of the fitted maximal effect.

SMILES	nsP2pro primary	others
Nc1c(-c2ccncc2)cc[nH]c1=O	-19.9%
Cc1ccc([S+](=O)([O-])N2CCCCC23Cc2ccccc2NC3=O)cc1 (stereo not given)	i
CNS(=O)(=O)CC1CCC(N(C)c2ncnc3[nH]ccc23)CC1 (stereo not given)	-11.4%
CNc1ccc(C(=O)NCCCc2c(C)noc2C)cn1	i
COc1cccc(C(=O)NC2CCN(c3ccnc4ccnn34)C2)c1 (stereo not given)	3.8%[39.2 µM]
O=C1COc2ccc(-c3ccsc3)nc2CN1Cc1ccccc1F	-11.7%[39.2 µM]
Cc1ccc(S(=O)(=O)O)cc1	7.3%
O=C(O)/C=C/c1ccc(O)c(O)c1	?	nsP2 cell sec=-7.6%;CHIKV NSP2 FL=-22.4%;Furin counterscr=-2.1%;NS23 peptide cs=2.6%;Papain counter=-7.7%;nsP2pro conf qHTS=-5.0%;HCV NS3 4A cs=?
Cc1noc([C@@H]2CN(C(=O)CCc3nc4ccccc4s3)C[C@H]2C(N)=O)n1	-2.1%
CCOC(=O)c1[nH]c2c(c1C)CCC(c1ccco1)C2 (stereo not given)	-1.6%
Cc1ccc(CNc2ncnc3ccc(-c4ccc(C(=O)N(C)C)o4)cc23)o1	i
NCCCCCNC1(c2ccccc2)CCCCC1	2.2%
C/C(=C(\CCOC(=O)c1ccccc1)SS/C(CCOC(=O)c1ccccc1)=C(/C)N(C=O)Cc1cnc(C)nc1N)N(C=O)Cc1cnc(C)nc1N	8.81µM*	nsP2 cell sec=-3.1%;CHIKV NSP2 FL=13µM*;Furin counterscr=-7.7%;NS23 peptide cs=5.8µM*;Papain counter=-8.9%;nsP2pro conf qHTS=7.98µM*;HCV NS3 4A cs=5.8µM*
Oc1ccc(CNc2nccc3ccccc23)c2cccnc12	i
COC(=O)C1=C(C)NC(C)=C(C(=O)OCC(C)C)C1c1ccccc1[N+](=O)[O-] (stereo not given)	9.88µM*	nsP2 cell sec=?;CHIKV NSP2 FL=?;Furin counterscr=-11.0%;NS23 peptide cs=14.6µM*;Papain counter=16.7%;nsP2pro conf qHTS=10µM*;HCV NS3 4A cs=i
C[C@@]12CC3(S(=O)(=O)O)OC(O1)[C@]1(COC(=O)c4ccccc4)[C@H]3C[C@]21O[C@@H]1O[C@H](CO)[C@@H](O)[C@H](O)[C@H]1O	-17.1%[10 µM]
CCC(=O)O[C@H]1C(C)(C)[C@H]([C@@H](O)C(=O)OC)[C@]2(C)C(=O)[C@@]1(O)[C@H]1O[C@]13C1CC(=O)O[C@@H](c4ccoc4)[C@]1(C)CCC32 (stereo not given in full)	?	nsP2 cell sec=11.5%[17.6 µM];CHIKV NSP2 FL=?;Furin counterscr=-0.4%[17.3 µM];NS23 peptide cs=-11.1%[17.2 µM];Papain counter=-5.2%[17.2 µM];nsP2pro conf qHTS=?;HCV NS3 4A cs=?
CCn1cnc2c(Nc3ccc(CCC(=O)N=C(N)N)cc3)nc(C#N)nc21	i
O=C(O)C[C@@H]1CC[C@H](NC(=O)Cc2cccs2)B(O)O1	-8.8%
CC(C)NC(=O)N[C@H]1CCN(C(=O)c2cnccn2)[C@@H]1C(=O)N[C@@H](CCCNC(=O)c1cnccn1)C(N)=O	-2.5%
O=C(/C=C/c1ccccc1)O[C@@H]1[C@@H](CO)O[C@@](CO)(O[C@H]2O[C@H](CO)[C@@H](O)[C@H](O)[C@H]2O)[C@H]1O	38.5%[10 µM]
CN1CCN(c2ccc(-c3noc([C@@H]4CCCN4Cc4ccccc4)n3)cn2)CC1	i
O=[N+]([O-])c1ccc(S(=O)(=O)N2CCN(c3ccnc4cc(Cl)ccc34)CC2)c([N+](=O)[O-])c1	?	nsP2 cell sec=5.62µM*;CHIKV NSP2 FL=?;Furin counterscr=-9.6%;NS23 peptide cs=4.11µM*;Papain counter=-17.1%;nsP2pro conf qHTS=?;HCV NS3 4A cs=i
COc1cc(Cc2cnc(N)nc2N)c(C(C)C)cc1OC	0.9%
C=CC(C)(C)c1[nH]c2ccccc2c1C1=C(O)C(=O)C(c2c[nH]c3c(CC=C(C)C)cccc23)=C(O)C1=O	?	nsP2 cell sec=19.0%;CHIKV NSP2 FL=32.1%;Furin counterscr=-11.9%;NS23 peptide cs=i;Papain counter=2.59µM*;nsP2pro conf qHTS=120.6%;HCV NS3 4A cs=4.11µM*
O=[S+]([O-])(c1ccc2nsnc2c1)N1CCN([S+](=O)([O-])c2c(F)cccc2F)CC1	0.0%

Compound activity: PubChem BioAssay, National Center for Advancing Translational Sciences (NCATS)
